Results filed as inconclusive are left out. Calls of active or inactive are those of the source. Calls follow the shape of the dose curve; as a rule, active = well fitted cell-killing curve with a large enough effect; inconclusive = small, poorly fitted or top-dose-only effect; inactive = no such curve, though single readings can be large or run the other way.

The nature of the experiment: qHTS of pediatric cancer cell lines to identify multiple opportunities for drug repurposing: Primary screen for Rh41 cells (AID 1347108).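 Also: luminescence drop marks cytotoxic hits; nearly all actives have a fitted effect of over 70% in size.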 Particulars: Rh41 rhabdomyosarcoma viability, CellTiter-Glo luminescence, 48 h; series mostly up to 46 µM. Summed up:
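Quantitative HTS format: each compound titrated (MIPE 11 points from 0.78 nM, NPC 8 points from 0.59 nM) onto cells plated 5 hours earlier. After 48 h at 37 degrees C, CellTiter-Glo luminescence was recorded.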
As for `Cc1ccccc1N=Nc1ccc(N=Nc2c(O)ccc3ccccc23)c(C)c1`, the call was inactive. On the same count and under the same terms, the same measure for `Nc1ccc(C(=O)Oc2ccccc2)c(O)c1`: “inactive”; for `NC(=O)N[C@@H](CCC(=O)O)C(=O)O`: “inactive”; for `CC[C@]12CCCN3CCc4c(n(c5ccccc45)[C@@](O)(C(=O)OC)C1)[C@@H]32`: “inactive”.

Turning to `CC(=O)OC[C@H]1O[C@@](COC(C)=O)(O[C@H]2O[C@H](COC(C)=O)[C@@H](OC(C)=O)[C@H](OC(C)=O)[C@H]2OC(C)=O)[C@@H](OC(C)=O)[C@@H]1OC(C)=O`, the molecule was classed as inactive. Still for that read-out and setting: to `O=C(O)CCCCC1CCSS1` (stereo unspecified) belongs “inactive”; to `C[C@@H]1CCC[C@H](C)N1`, “inactive”; to `CCCCOC(=O)c1ccc(N)cc1`, “inactive”. Still for that read-out and setting: to `O=C(/C=C/c1ccccc1)OCc1ccccc1` belongs “inactive”; to `O=C(O)Cc1ccc(CCNS(=O)(=O)c2ccc(Cl)cc2)cc1`, “inactive”; to `NC(=O)c1ccc([N+](=O)[O-])cc1Cl`, “inactive”. On to `NC(N)=NCCN1CCCCCCC1`, for which the activity change, negative = cytotoxic is 22.2% [at 0.597 µM] (inactive).

Take `OC[C@@H](O)[C@@H](O)[C@H](O)[C@H](O)CO`: the outcome was inactive. Same read-out and setting: to `CC1CCc2cc(F)cc3c(=O)c(C(=O)O)cn1c23` (stereo unspecified) belongs “inactive”; to `CCS(=O)(=O)CCn1c([N+](=O)[O-])cnc1C`, “inactive”. Still for that read-out and setting: the same measure for `CN1CC(=O)NC1=N`: “inactive”; for `Cc1cccc(Nc2ccccc2C(=O)O)c1C`: “inactive”; for `c1ccc2[nH]ccc2c1`: “inactive”. The same measure, in the same setting: the same measure for `CCN[C@H]1CN(CCCOC)S(=O)(=O)c2sc(S(N)(=O)=O)cc21`: “inactive”; for `O=C1CC[C@@H](C(=O)O)N1`: “inactive”; for `CC(=O)NCc1c(I)c(NC(C)=O)c(I)c(C(=O)O)c1I`: “inactive”.

For the origin of these results see PubChem BioAssay (NCATS).
